MenB inh: blocks the Mycobacterium tuberculosis MenB enzyme; P9WNP5; MenB enzyme assay, absorbance read-out; inhibition, % (test concentration not listed); actives 0.43% (n = 100,000); AID 540299; in the data active means inhibition above about 21%, passing the limit was not always enough
Target sequence (P9WNP5 whole entry, looked up): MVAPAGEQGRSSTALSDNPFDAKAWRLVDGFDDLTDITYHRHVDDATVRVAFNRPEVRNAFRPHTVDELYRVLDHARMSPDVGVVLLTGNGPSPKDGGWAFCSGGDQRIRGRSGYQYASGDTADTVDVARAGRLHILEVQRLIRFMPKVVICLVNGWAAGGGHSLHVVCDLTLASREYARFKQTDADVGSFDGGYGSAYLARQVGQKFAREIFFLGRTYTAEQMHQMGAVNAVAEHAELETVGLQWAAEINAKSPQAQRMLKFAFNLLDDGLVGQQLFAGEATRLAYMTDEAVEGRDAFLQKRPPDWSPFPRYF
AID504770: E. coli YBA685 growth inhibition, screen for V. cholerae RctB inhibitors; E. coli YBA685 rctB-dependent plasmid, OD600 growth, 3 h; active compounds read low; z-score (test concentration not listed); actives 0.27% (n = 130,000); in the data active means z-score below about -2, passing the limit was not always enough
PV pol inh: poliovirus RNA polymerase inhibition; P03300; poliovirus polymerase elongation, fluorescence polarization; active compounds read low; actives 0.66% (n = 150,000); % elongation, % (compound at 16.7 µg/mL); AID 588519; in the data active means % elongation below about 90%
Mtb MbtI inh: inhibitors of Mycobacterium tuberculosis siderophore enzyme MbtI; P9WFX0; purified MbtI enzyme, fluorescence intensity read-out; inhibition, % (test concentration not listed); actives 0.89% (n = 100,000); AID 493033; in the data active means inhibition mostly above about 56%, no sharp cut-off; inactive means mostly below about 77%
* marks the source's active call; other numbers are inactive results. Most compounds without a hit are left out; they make up all but 1.4% or so of the library.

Results for Cc1nnc(-c2ccccn2)[nH]c1=O ?
MenB inh: -2; AID504770: -0.6; PV pol inh: 104; Mtb MbtI inh: 0

What do the screens show for `O=C(OCc1ccccc1)N1CCOCCN(C(=O)OCc2ccccc2)CCOCC1`?
MenB inh: -20; AID504770: -0.1; PV pol inh: 100; Mtb MbtI inh: -24

Results for COC(=O)c1c(-c2cccs2)csc1NC(=O)c1ccc(OC)c(OC)c1 ?
PV pol inh: 69*

How did Nc1ccc(N2CCOCC2)c2nonc12 do in these assays?
MenB inh: -140; AID504770: 0; PV pol inh: 85*; Mtb MbtI inh: 18

How did O=C(CC(NCc1ccco1)C(=O)O)Nc1ccccc1 (stereo not drawn) do in these assays?
AID504770: -0.95

Results for Oc1cccc(-c2nc(-c3ccccc3)c3ccccn23)c1 ?
AID504770: 1.2; PV pol inh: 89*; Mtb MbtI inh: 5

Results for C=CCNC1=C2C[C@@H](C)C[C@H](OC)[C@H](O)[C@@H](C)/C=C(\C)[C@H](OC(N)=O)[C@@H](OC)/C=C\C=C(/C)C(=O)NC(=CC1=O)C2=O ?
MenB inh: -9; PV pol inh: 100; Mtb MbtI inh: -21

What do the screens show for `O=C(CSc1nnc(-c2ccoc2)c(-c2ccoc2)n1)c1ccc(N2CCCC2=O)cc1`?
MenB inh: 25; AID504770: 0.15; PV pol inh: 97; Mtb MbtI inh: 21

What do the screens show for `CC(C)S(=O)(=O)c1cscc1NC(=O)c1ccc(Cl)cc1`?
AID504770: 0.05

How did O=C1CSc2nnc(C3COc4ccccc4O3)n2N1 (stereo not drawn) do in these assays?
MenB inh: -55; AID504770: 0.5; PV pol inh: 95; Mtb MbtI inh: 85*

Results for CCN(CC)CCNC(=O)c1ccc2c(c1)sc1nc(-c3ccc(F)cc3)cn12 ?
PV pol inh: 89*

Results for N#CC(C#N)=NNc1ccccc1C(N)=O ?
MenB inh: -447; AID504770: -3.6*; PV pol inh: 101; Mtb MbtI inh: 26

What do the screens show for `CCCc1nc(=S)c2ccccc2[nH]1`?
MenB inh: -26; AID504770: -0.45; PV pol inh: 102; Mtb MbtI inh: 92*

How did CC(C)(CNc1nsc2ccccc12)N1CCOCC1 do in these assays?
MenB inh: 2; AID504770: -0.85; PV pol inh: 89*; Mtb MbtI inh: 50

Results for CC(Sc1nnc(Cc2cccc3ccccc23)n1C1CCCCC1)C(=O)NCc1ccco1 (stereo not drawn) ?
MenB inh: -18; AID504770: -0.3; PV pol inh: 104; Mtb MbtI inh: -19

What do the screens show for `O=C(CN(Cc1ccccc1)C(=O)Cn1nnc(-c2ccc(F)cc2)n1)NC1CCCC1`?
MenB inh: -39; AID504770: -0.4; PV pol inh: 103; Mtb MbtI inh: -11

How did CCOC(=O)c1c(NC(=O)c2ccc(S(=O)(=O)N3CCCC(C)C3)cc2)sc2c1CC(C)(C)NC2(C)C (stereo not drawn) do in these assays?
PV pol inh: 102

Results for CCN(CC)Cn1c(=S)sc2ccccc21 ?
MenB inh: -13; AID504770: -1.6; PV pol inh: 100; Mtb MbtI inh: 87*

What do the screens show for `CCc1c(CN2CCN(c3cccc(C)c3C)CC2)csc1C`?
PV pol inh: 56*

Results for CSc1nc(NC(N)=S)nc(NC(C)C)n1 ?
MenB inh: -30; AID504770: -0.4; PV pol inh: 101; Mtb MbtI inh: 87*

How did Cc1cc2c(cc1C)C(=O)C(N1CCOCC1)=C(c1ccccc1)C2=O do in these assays?
MenB inh: 8; AID504770: 0; PV pol inh: 102; Mtb MbtI inh: 54*

What do the screens show for `Cc1c(C(=O)N2CCOCC2)oc2c1-c1nn(CC(=O)NCc3cccc(F)c3)cc1CC2`?
PV pol inh: 84*

How did Cc1noc(C)c1C(=O)Oc1ccc(-c2csnn2)cc1 do in these assays?
AID504770: -0.5

How did CCOC(=O)/C(C#N)=N/Nc1ccsc1C(=O)OC do in these assays?
MenB inh: -17; AID504770: -0.45; PV pol inh: 101; Mtb MbtI inh: 1

Results for CSCc1nc2sc(C(=O)NC3CC3)c(C)c2c(=O)[nH]1 ?
MenB inh: -15; AID504770: -0.2; PV pol inh: 105; Mtb MbtI inh: -39

How did O=C(/C=C/c1ccccc1)Oc1nc2ccccc2s1 do in these assays?
MenB inh: 3; AID504770: 0.3; PV pol inh: 85*

What do the screens show for `COC(=O)/C=C/S(=O)(=O)c1ccc(NC(C)=O)cc1`?
MenB inh: -12; AID504770: -1.1; PV pol inh: 104; Mtb MbtI inh: 67*

Results for O=C(O)C1CC(c2ccc(F)cc2)=NO1 (stereo not drawn) ?
MenB inh: 15; AID504770: -0.65; PV pol inh: 84*

Results for c1ccc(CN(CCN(Cc2ccccn2)Cc2ccccn2)Cc2ccccn2)nc1 ?
MenB inh: 30*; PV pol inh: 104; Mtb MbtI inh: -14

How did Cc1cc(C)c(C(=O)O)c(Cl)n1 do in these assays?
MenB inh: -26; AID504770: 1.6; PV pol inh: 80*; Mtb MbtI inh: 0

What do the screens show for `S=C(c1c[nH]c2ccccc12)N1CCCCC1`?
MenB inh: -21; AID504770: -0.2; PV pol inh: 105; Mtb MbtI inh: 79*

Results for O=C1NC(=O)C2C3C=CC(O3)C12 (stereo not drawn) ?
MenB inh: 12; AID504770: -3.5*; PV pol inh: 99; Mtb MbtI inh: 77

What do the screens show for `O=C(O)c1cc2c(cn1)[nH]c1ccccc12`?
MenB inh: 0; AID504770: -3.5*; PV pol inh: 106; Mtb MbtI inh: 116

How did O=S(=O)(NN=Cc1cn(-c2ccccc2)nc1-c1ccco1)c1ccc(Cl)cc1 do in these assays?
MenB inh: -5; AID504770: 0.9; PV pol inh: 102; Mtb MbtI inh: 90*

What do the screens show for `Cc1cc(NCCN2CCCCC2)c2ccc3ccccc3c2n1`?
MenB inh: -1; AID504770: 1.1; PV pol inh: 69*; Mtb MbtI inh: inactive

Results for Cc1cc(C)c2c(n1)sc1c(N3CCN(CCO)CC3)ncnc12 ?
MenB inh: -6; AID504770: 1; PV pol inh: 99; Mtb MbtI inh: 15

What do the screens show for `Cc1cc(C)c(C(N)=O)c(SCC(=O)N2CCc3ccccc3C2)n1`?
MenB inh: -30; AID504770: -0.35; PV pol inh: 103; Mtb MbtI inh: 99

What do the screens show for `Cn1nc(-c2ccccn2)sc1=S`?
MenB inh: -28; AID504770: 1.5; PV pol inh: 100; Mtb MbtI inh: 1

Results for COC(=O)C1(C(C)C)NC(c2ccccc2OC)C2C(=O)N(C)C(=O)C21 (stereo not drawn) ?
MenB inh: 27*; AID504770: -0.65; PV pol inh: 102; Mtb MbtI inh: -7

What do the screens show for `CC(C)NC(=S)N/N=C/c1cccc(O)c1`?
MenB inh: -7; AID504770: -0.35; PV pol inh: 104; Mtb MbtI inh: 16

What do the screens show for `CC(=O)N=C1c2ccccc2CN1c1ccc(C#N)cc1`?
AID504770: 0.1; PV pol inh: 99; Mtb MbtI inh: -3

What do the screens show for `CC(=C/C(=O)O)/C=C/c1ccccc1`?
MenB inh: -23; AID504770: 0.85; PV pol inh: 102; Mtb MbtI inh: 30

Results for O=S(=O)(Nc1ccccn1)N1CCCCCC1 ?
MenB inh: -33; AID504770: 2.2; PV pol inh: 106; Mtb MbtI inh: 0

How did CC(C)c1cc(N)on1 do in these assays?
MenB inh: -12; AID504770: -2.2*; PV pol inh: 99; Mtb MbtI inh: -16

Source: PubChem BioAssay (ICCB-Longwood Screening Facility, Harvard Medical School)
